# Source: the supplement of paper PMC7261846
# Structures can show the parent of a compound that is named as a salt. ± gives the uncertainty stated by the source.
# Test system: Candida albicans SNY425 biofilm
# Assay: biofilm OD600 with compound plus antifungal (OD600 (absorbance)); higher = more biofilm remaining
# [1] = assay detail: disruption of 24-h mature biofilm (compound + antifungal for a second 24 h)
# [2] = assay detail: sustained inhibition (compound + antifungal during 90-min adherence and 24-h growth)
SMILES,biofilm OD600 [1],biofilm OD600 [2]
CC(C)c1nc(CN(C)C(=O)N[C@H](C(=O)N[C@@H](Cc2ccccc2)C[C@H](O)[C@H](Cc2ccccc2)NC(=O)OCc2cncs2)C(C)C)cs1 [ritonavir] + C[C@@H]1[C@H](O)[C@@H](C)/C=C/C=C/C=C/C=C/C=C/C=C/C=C/[C@H](O[C@@H]2O[C@H](C)[C@@H](O)[C@H](N)[C@@H]2O)C[C@@H]2O[C@](O)(C[C@@H](O)C[C@@H](O)[C@H](O)CC[C@@H](O)C[C@@H](O)CC(=O)O[C@H]1C)C[C@H](O)[C@H]2C(=O)O [amphotericin B] (first compound 12.5 µM),0.246 ± 0.0053,0.146 ± 0.0034
CC1CNc2c(cccc2S(=O)(=O)N[C@@H](CCCNC(=N)N)C(=O)N2CC[C@@H](C)C[C@@H]2C(=O)O)C1 (stereo not given in full) [Argatroban] + C[C@@H]1[C@H](O)[C@@H](C)/C=C/C=C/C=C/C=C/C=C/C=C/C=C/[C@H](O[C@@H]2O[C@H](C)[C@@H](O)[C@H](N)[C@@H]2O)C[C@@H]2O[C@](O)(C[C@@H](O)C[C@@H](O)[C@H](O)CC[C@@H](O)C[C@@H](O)CC(=O)O[C@H]1C)C[C@H](O)[C@H]2C(=O)O [amphotericin B] (first compound 12.5 µM),0.3 ± 0.018,0.191 ± 0.0048
N=C(N)Nc1ccc(C(=O)Oc2ccc3cc(C(=N)N)ccc3c2)cc1 [Nafamostat mesylate] + CC[C@H](C)C[C@H](C)CCCCCCCCC(=O)N[C@H]1C[C@@H](O)[C@@H](NCCN)NC(=O)[C@@H]2[C@@H](O)CCN2C(=O)[C@H]([C@H](O)CCN)NC(=O)[C@H]([C@H](O)[C@@H](O)c2ccc(O)cc2)NC(=O)[C@@H]2C[C@@H](O)CN2C(=O)[C@H]([C@@H](C)O)NC1=O [caspofungin] (first compound 12.5 µM),0.25 ± 0.0081,0.162 ± 0.012
CCOC(=O)[C@H](CCc1ccccc1)N[C@@H](C)C(=O)N1CCC[C@H]1C(=O)O [Enalapril] + OC(Cn1cncn1)(Cn1cncn1)c1ccc(F)cc1F [fluconazole] (first compound 12.5 µM),0.258 ± 0.0055,0.157 ± 0.015
CC(C)C[C@H](NP(=O)(O)O[C@@H]1O[C@@H](C)[C@H](O)[C@@H](O)[C@H]1O)C(=O)N[C@@H](Cc1c[nH]c2ccccc12)C(=O)O [Phosphoramidon] + C[C@@H]1[C@H](O)[C@@H](C)/C=C/C=C/C=C/C=C/C=C/C=C/C=C/[C@H](O[C@@H]2O[C@H](C)[C@@H](O)[C@H](N)[C@@H]2O)C[C@@H]2O[C@](O)(C[C@@H](O)C[C@@H](O)[C@H](O)CC[C@@H](O)C[C@@H](O)CC(=O)O[C@H]1C)C[C@H](O)[C@H]2C(=O)O [amphotericin B] (first compound 12.5 µM),0.28 ± 0.0089,0.211 ± 0.0094
CC1CNc2c(cccc2S(=O)(=O)N[C@@H](CCCNC(=N)N)C(=O)N2CC[C@@H](C)C[C@@H]2C(=O)O)C1 (stereo not given in full) [Argatroban] + OC(Cn1cncn1)(Cn1cncn1)c1ccc(F)cc1F [fluconazole] (first compound 12.5 µM),0.286 ± 0.011,0.113 ± 0.0066
Cc1c(O)cccc1C(=O)N[C@@H](CSc1ccccc1)[C@H](O)CN1C[C@H]2CCCC[C@H]2C[C@H]1C(=O)NC(C)(C)C [nelfinavir] + OC(Cn1cncn1)(Cn1cncn1)c1ccc(F)cc1F [fluconazole] (first compound 12.5 µM),0.255 ± 0.0099,0.121 ± 0.018
CC(C)C[C@H](NC(=O)[C@H]1O[C@@H]1C(=O)O)C(=O)NCCCCN=C(N)N + CC[C@H](C)C[C@H](C)CCCCCCCCC(=O)N[C@H]1C[C@@H](O)[C@@H](NCCN)NC(=O)[C@@H]2[C@@H](O)CCN2C(=O)[C@H]([C@H](O)CCN)NC(=O)[C@H]([C@H](O)[C@@H](O)c2ccc(O)cc2)NC(=O)[C@@H]2C[C@@H](O)CN2C(=O)[C@H]([C@@H](C)O)NC1=O [caspofungin] (first compound 12.5 µM),0.261 ± 0.01,0.18 ± 0.008
CC(C)(C)NC(=O)[C@@H]1C[C@@H]2CCCC[C@@H]2CN1C[C@@H](O)[C@H](Cc1ccccc1)NC(=O)[C@H](CC(N)=O)NC(=O)c1ccc2ccccc2n1 [saquinavir] + CC[C@H](C)C[C@H](C)CCCCCCCCC(=O)N[C@H]1C[C@@H](O)[C@@H](NCCN)NC(=O)[C@@H]2[C@@H](O)CCN2C(=O)[C@H]([C@H](O)CCN)NC(=O)[C@H]([C@H](O)[C@@H](O)c2ccc(O)cc2)NC(=O)[C@@H]2C[C@@H](O)CN2C(=O)[C@H]([C@@H](C)O)NC1=O [caspofungin] (first compound 12.5 µM),0.148 ± 0.0056,0.042 ± 0.0016
CC(C)CCNC(=O)[C@H](CC(C)C)NC(=O)[C@H]1O[C@@H]1C(=O)O + CC[C@H](C)C[C@H](C)CCCCCCCCC(=O)N[C@H]1C[C@@H](O)[C@@H](NCCN)NC(=O)[C@@H]2[C@@H](O)CCN2C(=O)[C@H]([C@H](O)CCN)NC(=O)[C@H]([C@H](O)[C@@H](O)c2ccc(O)cc2)NC(=O)[C@@H]2C[C@@H](O)CN2C(=O)[C@H]([C@@H](C)O)NC1=O [caspofungin] (first compound 12.5 µM),0.268 ± 0.0056,0.17 ± 0.01
CCC(C)[C@H](NS(=O)(=O)c1cccc2ccccc12)C(=O)N[C@H](C=O)Cc1c[nH]c2ccccc12 (stereo not given in full) + C[C@@H]1[C@H](O)[C@@H](C)/C=C/C=C/C=C/C=C/C=C/C=C/C=C/[C@H](O[C@@H]2O[C@H](C)[C@@H](O)[C@H](N)[C@@H]2O)C[C@@H]2O[C@](O)(C[C@@H](O)C[C@@H](O)[C@H](O)CC[C@@H](O)C[C@@H](O)CC(=O)O[C@H]1C)C[C@H](O)[C@H]2C(=O)O [amphotericin B] (first compound 12.5 µM),0.27 ± 0.0099,0.188 ± 0.0088
CCCC[C@@H](C=O)NC(=O)OC(C)(C)C + OC(Cn1cncn1)(Cn1cncn1)c1ccc(F)cc1F [fluconazole] (first compound 12.5 µM),0.243 ± 0.0054,0.117 ± 0.0068
O=C[C@@H]1CCCN1C(=O)[C@@H]1CCCN1C(=O)OCc1ccccc1 [Z-Prolyl-prolinal] + C[C@@H]1[C@H](O)[C@@H](C)/C=C/C=C/C=C/C=C/C=C/C=C/C=C/[C@H](O[C@@H]2O[C@H](C)[C@@H](O)[C@H](N)[C@@H]2O)C[C@@H]2O[C@](O)(C[C@@H](O)C[C@@H](O)[C@H](O)CC[C@@H](O)C[C@@H](O)CC(=O)O[C@H]1C)C[C@H](O)[C@H]2C(=O)O [amphotericin B] (first compound 12.5 µM),0.262 ± 0.013,0.156 ± 0.0083
CSCCC(C=O)NC(=O)C(CC(C)C)NC(=O)[C@H](CC(C)C)NC(C)=O (stereo not given in full) [Calpain Inhibitor II (ALLM)] + C[C@@H]1[C@H](O)[C@@H](C)/C=C/C=C/C=C/C=C/C=C/C=C/C=C/[C@H](O[C@@H]2O[C@H](C)[C@@H](O)[C@H](N)[C@@H]2O)C[C@@H]2O[C@](O)(C[C@@H](O)C[C@@H](O)[C@H](O)CC[C@@H](O)C[C@@H](O)CC(=O)O[C@H]1C)C[C@H](O)[C@H]2C(=O)O [amphotericin B] (first compound 12.5 µM),0.247 ± 0.0052,0.193 ± 0.0094
CC(C)C[C@H](NC(=O)N[C@H](C(=O)N[C@@H](CCC(N)=O)C(=O)N[C@@H](C)C=O)[C@@H]1CCNC(=N)N1)C(=O)O [Elastatinal] + CC[C@H](C)C[C@H](C)CCCCCCCCC(=O)N[C@H]1C[C@@H](O)[C@@H](NCCN)NC(=O)[C@@H]2[C@@H](O)CCN2C(=O)[C@H]([C@H](O)CCN)NC(=O)[C@H]([C@H](O)[C@@H](O)c2ccc(O)cc2)NC(=O)[C@@H]2C[C@@H](O)CN2C(=O)[C@H]([C@@H](C)O)NC1=O [caspofungin] (first compound 12.5 µM),0.263 ± 0.0069,0.189 ± 0.011
CC(NC(=O)C(Cc1ccccc1)NC(=O)OCc1ccccc1)C(=O)CF (stereo not given) + OC(Cn1cncn1)(Cn1cncn1)c1ccc(F)cc1F [fluconazole] (first compound 12.5 µM),0.287 ± 0.011,0.119 ± 0.0049
C[C@H](NC(=O)[C@@H]1CCCN1C(=O)[C@@H]1CCCN1C(=O)[C@@H](O)[C@H](N)Cc1ccccc1)C(N)=O [Apstatin] + C[C@@H]1[C@H](O)[C@@H](C)/C=C/C=C/C=C/C=C/C=C/C=C/C=C/[C@H](O[C@@H]2O[C@H](C)[C@@H](O)[C@H](N)[C@@H]2O)C[C@@H]2O[C@](O)(C[C@@H](O)C[C@@H](O)[C@H](O)CC[C@@H](O)C[C@@H](O)CC(=O)O[C@H]1C)C[C@H](O)[C@H]2C(=O)O [amphotericin B] (first compound 12.5 µM),0.294 ± 0.0093,0.193 ± 0.0078
CCCC[C@@H](C=O)NC(=O)[C@H](CC(C)C)NC(=O)OCc1ccccc1 [Calpeptin] + OC(Cn1cncn1)(Cn1cncn1)c1ccc(F)cc1F [fluconazole] (first compound 12.5 µM),0.26 ± 0.0076,0.162 ± 0.01
CSCCC(C=O)NC(=O)C(CC(C)C)NC(=O)[C@H](CC(C)C)NC(C)=O (stereo not given in full) [Calpain Inhibitor II (ALLM)] + OC(Cn1cncn1)(Cn1cncn1)c1ccc(F)cc1F [fluconazole] (first compound 12.5 µM),0.239 ± 0.0058,0.146 ± 0.0052
CC(C)c1nc(CN(C)C(=O)N[C@H](C(=O)N[C@@H](Cc2ccccc2)C[C@H](O)[C@H](Cc2ccccc2)NC(=O)OCc2cncs2)C(C)C)cs1 [ritonavir] + CC[C@H](C)C[C@H](C)CCCCCCCCC(=O)N[C@H]1C[C@@H](O)[C@@H](NCCN)NC(=O)[C@@H]2[C@@H](O)CCN2C(=O)[C@H]([C@H](O)CCN)NC(=O)[C@H]([C@H](O)[C@@H](O)c2ccc(O)cc2)NC(=O)[C@@H]2C[C@@H](O)CN2C(=O)[C@H]([C@@H](C)O)NC1=O [caspofungin] (first compound 12.5 µM),0.159 ± 0.0069,0.12 ± 0.009
